HIF-2a inh: HIF-2a inhibition; 786-0 RCC cells HIF-2a reporter, luciferase luminescence, overnight; inhibition, % at 18.8 µM; 360,000 compounds, 0.72% hits;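 active means inhibition of the luminescence signal of 40% or more relative to plate controls, in a single-dose primary screen at 18.75 µM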
aSyn 5UTR inh: MLPCN primary screen, SNCA 5' untranslated region. alpha-synuclein 5'UTR reporter, inhibitor activity. inhibition, % (tested at 7.5 µM). 300,000 compounds, 0.82% hits. AID 1813; in the data active means inhibition above about 60%;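 further: H4 neuroglioblastoma cells stably carrying SNCA 5'UTR luciferase fusion; 0% = DMSO wells and 100% = positive control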
TROY signal inh: inhibitors of TROY-dependent NF-kB signaling; Q293 LMP1-TROYcd NF-kB luciferase reporter, 4 h; inhibition, % at 10 µM; 360,000 compounds, 0.98% hits;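 active means compounds whose plate-normalised and pattern-corrected inhibition of the luciferase reporter signal at the single screening dose is 50% or more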
TRAIL sens C8: caspase-8 TRAIL sensitization. 360,000 compounds, 1% hits. inhibition (viability loss, TRAIL sensitization), % at 10 µM. NB7+C8 cells + TRAIL, ATPlite viability luminescence. AID 624354;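 active means compounds causing at least 50% loss of cell viability in the single-dose screen, relative to plate controls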
TWEAK Fn14 block: TWEAK-Fn14 signaling inhibition; TWEAK-stimulated Fn14 reporter cells, luciferase luminescence, 8 h; inhibition, % at 10 µM; 360,000 compounds, 2% hits; in the data active means inhibition above about 50%
HSP90 refold inh: inhibitors of HSP90 luciferase refolding in rabbit reticulocyte lysate; luciferase refolding luminescence, 3 h; inhibition, % at 5.6 µM; 290,000 compounds, 0.91% hits; AID 1789;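 active means inhibition above the screen-wide mean plus 3 SD, computed separately per campaign, cut at about 16% in these data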;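 further: 0% = DMSO wells and 100% = 60 µM geldanamycin wells; inhibitors lower the luminescence because luciferase stays unfolded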
HSP90 inh confirm: confirmation of HSP90 inhibitors; rabbit reticulocyte lysate, luciferase refolding luminescence, 3 h; shares compounds with HSP90 refold inh; inhibition, % at 5.9 µM; 2,300 compounds, 64% hits; in the data active means inhibition above about 18%;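 further: 0% = vehicle wells and 100% = reference inhibitor wells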
luciferase ctr: counter-screen for HSP90 inhibitors: inhibitors of firefly luciferase. purified native firefly luciferase, luminescence. shares compounds with HSP90 refold inh. inhibition, % at 5.9 µM. 2,300 compounds, 48% hits;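 active means inhibition above the mean inhibition of all tested sample wells plus 3 SD, cut at about 10% in these data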;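 further: 0% = DMSO with luciferase and 100% = wells lacking luciferase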
Target sequence (P08659 whole entry, looked up): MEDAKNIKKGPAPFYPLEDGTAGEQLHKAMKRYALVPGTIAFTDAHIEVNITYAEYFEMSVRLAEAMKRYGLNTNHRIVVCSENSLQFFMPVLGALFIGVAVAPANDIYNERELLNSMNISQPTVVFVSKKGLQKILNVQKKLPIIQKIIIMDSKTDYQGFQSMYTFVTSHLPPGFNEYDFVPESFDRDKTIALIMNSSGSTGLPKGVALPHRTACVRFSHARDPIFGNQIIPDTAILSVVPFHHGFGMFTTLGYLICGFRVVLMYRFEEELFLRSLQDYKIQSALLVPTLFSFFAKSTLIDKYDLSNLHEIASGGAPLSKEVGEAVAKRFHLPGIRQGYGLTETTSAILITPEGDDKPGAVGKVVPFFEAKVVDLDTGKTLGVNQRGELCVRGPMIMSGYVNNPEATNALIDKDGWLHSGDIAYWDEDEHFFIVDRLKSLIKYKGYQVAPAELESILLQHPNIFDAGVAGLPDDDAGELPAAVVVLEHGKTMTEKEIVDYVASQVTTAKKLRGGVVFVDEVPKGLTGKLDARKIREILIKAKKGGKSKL
Starred values were filed as active, the others as inactive; / = no result shown. Most compounds without a hit are left out; they make up all but 3.9% or so of the library.

SMILES	HIF-2a inh	aSyn 5UTR inh	TROY signal inh	TRAIL sens C8	TWEAK Fn14 block	HSP90 refold inh	HSP90 inh confirm	luciferase ctr
Cc1[nH][nH]c(=O)c1C(c1ccc(-c2ccc(Cl)c(Cl)c2)o1)c1c(C)[nH][nH]c1=O	-50.9	-16.0	9.4	-13.3	43.5	18.3*	-0.2	0.2
Cc1cc(Cl)cc2sc(NC(=O)c3ccco3)nc12	-314.2	-122.7	-55.9	10.2	5.5	-0.5	/	/
c1ccc(-c2nnsc2-c2ncc[nH]2)cc1	12.0	17.5	-3.5	-15.4	-4.1	-0.7	/	/
CC(=O)c1cc2ccc(O)cc2oc1=O	17.2	-5.6	4.6	5.1	-15.2	4.3	/	/
COc1ccccc1-c1cnc(C(O)c2cc(C)ccc2C)[nH]1 (stereo not drawn)	2.2	/	-0.3	-9.0	-23.7	/	/	/
CNC(=O)CC1C(=O)N(c2ccc(Cl)cc2)C(=S)N1NC(=O)c1cccc(F)c1 (stereo not drawn)	-85.0	-16.5	-12.3	-0.3	9.2	-1.3	/	/
CN(C)c1ccc(N=Nc2ccc(C(=O)O)cc2)cc1	53.8*	64.0*	46.2	50.6*	97.7*	31.4*	53.0*	84.2*
COc1ccc(C(=O)NCCn2ccc3ccccc32)c(OC)c1	-207.6	-89.8	-23.1	-17.5	29.6	37.6*	15.8	-9.4
CCOC(=O)C1C(=O)CC(C)(O)C(C(=O)OCC)C1c1ccc(N(CC)CC)cc1 (stereo not drawn)	6.7	-3.6	2.3	-3.3	-1.3	-2.1	/	/
O=C(CCCOc1ccccc1)N1CCCCC1	19.8	70.6*	57.8*	3.6	86.5*	34.0*	65.8*	52.5*
CCN(CC)CCN(Cc1cc2cc3c(cc2[nH]c1=O)OCO3)C(=S)NC	11.0	7.2	-8.7	-11.7	-9.9	28.9*	-1.0	-3.9
COc1ccccc1N1CCN(c2cc(N3CCCC3)nc(C)n2)CC1	2.4	9.3	5.5	5.3	-19.1	0.1	/	/
COc1ccc2nc(NC(=O)c3ccoc3C)sc2c1	-161.3	-23.3	-6.5	39.5	59.0*	22.4*	41.4*	30.1*
O=C(O)c1ccc(-c2nnc(-c3ccccc3)o2)cc1	-74.0	-78.1	-3.7	-8.2	29.3	57.9*	58.0*	14.1*
COc1ccc(C(=O)c2coc3ccc(O)c(CN(C)C)c23)cc1	-9.7	-12.6	17.5	-2.7	-9.0	34.9*	-6.2	-13.1
O=C1CC=Nc2ccc([N+](=O)[O-])cc21	7.6	/	7.8	0.1	-6.9	/	/	/
CC1(Cc2ccc(Cl)cc2)C(=O)Nc2ccc(-c3ccc(F)c(Cl)c3)cc21 (stereo not drawn)	1.8	/	-0.6	-7.9	2.7	/	/	/
CN(C)C1=NC(=O)/C(=C\c2ccccc2)S1	-15.2	-3.6	-25.5	-0.5	-6.2	37.7*	-10.8	-14.5
CC(=O)N1CCC(c2nc3ccccc3n2C(C)C(=O)NCc2ccccc2)CC1 (stereo not drawn)	7.0	/	/	5.9	/	/	/	/
O=C(/C=C\Nc1ccccn1)c1ccccc1	-12.4	48.8	1.4	55.6*	76.5*	38.6*	73.8*	70.0*
O=C(Nc1ccc(Br)cc1)c1ccc2ncsc2c1	-60.3	-127.9	-40.6	0.9	5.7	43.2*	44.6*	28.4*
CSCC[C@H](CO)NC(=O)[C@H]1O[C@@H](n2cnc3c(N)ncnc32)[C@H](O)[C@@H]1O	12.6	/	6.2	-4.0	-5.6	/	/	/
COc1cc(C2C(C#N)=C(N)Oc3n[nH]c(-c4cccs4)c32)cc(OC)c1O (stereo not drawn)	11.5	-10.8	9.9	-8.7	-9.3	23.8*	-2.8	-6.9
COc1ccc(C(=O)Nc2ccc3ccccc3c2)c(OC)c1	-138.2	-28.2	-35.7	30.1	20.6	23.9*	19.5*	9.8*
CC(C)(C)c1ccc(NC(=O)c2ccsc2)cc1	-185.1	-52.4	-14.9	69.3*	2.7	23.5*	39.3*	27.0*
SMILES	HIF-2a inh	aSyn 5UTR inh	TROY signal inh	TRAIL sens C8	TWEAK Fn14 block	HSP90 refold inh	HSP90 inh confirm	luciferase ctr
O=C(CCCN1C(=O)/C(=C/c2ccccc2OC(F)F)SC1=S)Nc1cccnc1	22.5	/	15.7	21.8	27.5	/	/	/
CC(=O)c1sc2nc(C)cc(C)c2c1N	6.9	22.0	1.2	-1.1	-0.3	-1.8	/	/
COCCn1c(C)cc(C(=O)COC(=O)c2ccc(S(=O)(=O)N(C)C)cc2)c1C	1.2	/	-3.1	-3.4	40.1	/	/	/
O=C(CSc1nc2ccccc2c(=O)n1-c1ccc(F)cc1)NC1CCS(=O)(=O)C1 (stereo not drawn)	9.7	/	-26.8	-3.2	-2.6	/	/	/
CCOc1ccc2nc(NC(=O)CSc3cn[nH]n3)sc2c1	-98.4	12.9	-27.9	31.0	-6.8	19.0*	25.3*	13.7*
COc1ccc(NC(=S)Nc2ccccn2)cc1	-310.2	-168.4	-92.0	-0.6	-4.5	26.1*	-8.5	-17.7
COCC(=O)Nc1ccc(N2CCN(c3ccccc3)CC2)c(F)c1	-56.4	-1.3	-11.7	-4.5	-8.2	27.4*	-7.3	-12.6
CCCCCCCCc1nnc(NC(=O)c2ccco2)s1	2.7	-16.7	-12.0	-5.4	-0.3	24.8*	-2.7	-5.7
CC(=O)c1ccc(S(=O)(=O)N2CCN(C(=O)CSc3ccc(F)cc3)CC2)cc1	9.2	-13.2	8.8	7.4	2.5	24.2*	-6.8	-9.9
CN(C)c1ccc(N=Nc2nc3ccccc3n2C)cc1	16.9	-116.5	90.0*	95.0*	104.1*	21.5*	19.4*	92.9*
CC(OC(=O)c1ccc2c(c1)OCO2)C(=O)NC1CCCCC1 (stereo not drawn)	-14.6	/	9.8	4.6	-5.7	/	/	/
CN(CC(=O)N1CCCCCC1)S(=O)(=O)c1ccc(F)cc1	-106.7	-55.3	-5.2	10.8	-13.8	-3.4	/	/
O=C(N/N=C/c1cccnc1)NC12CC3CC(CC(C3)C1)C2	-26.5	-21.7	-14.3	-5.0	-39.8	31.8*	6.3	0.8
Cc1ccc(S(=O)(=O)N2CCCCC2)cc1NC(=O)C1CCC1	3.0	/	-10.9	-3.5	-2.0	/	/	/
CCCc1[nH]n(-c2nc3ccccc3s2)c(=O)c1C=NCCCOC	-38.2	-19.6	-19.3	-9.9	-5.7	2.2	/	/
O=C(NCCN1CCC(n2c(=O)[nH]c3ccccc32)CC1)c1ccc(C(F)(F)F)cc1C(F)(F)F	-15.0	/	19.6	2.6	31.5	/	/	/
CCc1ccc(C2CC(c3ccco3)=NN2S(C)(=O)=O)cc1 (stereo not drawn)	-116.0	-88.5	-30.2	2.3	33.7	18.1*	21.7*	12.9*
c1coc(-c2ccc3nncn3c2)c1	7.6	/	-1.8	-1.4	19.8	/	/	/
O=C(/C=C\c1ccco1)Nc1nc(-c2ccccc2)cs1	-163.4	-121.2	-55.9	0.9	1.6	-1.6	/	/
COC(=O)c1ccccc1OCCCOc1ccc(C=O)cc1OC	-126.5	-106.7	33.7	8.1	53.2*	60.3*	70.2*	-10.4

Bioassay records as filed in PubChem.
